Shown are actives, neighbours in structure and some others; about 5.7% of the full set was active somewhere.
KB-3-1 tox = kills parental KB-3-1 adenocarcinoma cells. KB-3-1 viability, CellTiter-Glo ATP luminescence, 72 h. Potency, µM (doses to about 46.1 µM), usual class: cytotoxic. 400,000 compounds, 1.4% hits; note: potency is the fitted concentration of half-maximal effect; nearly all actives have a fitted effect of over 60% in size
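Viability of parental KB-3-1 cells, measured by CellTiter-Glo luminescence, followed a 72 h incubation at 37 °C with pinned compounds in phenol-red-free DMEM containing 10% FBS.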
Nrf2 block = Nrf2 pathway inhibition. A549 ARE-Fluc reporter, luciferase luminescence, 18-24 h. Potency, µM (titrated, usually from 46 µM), for inactives: top-dose activity change, negative = inhibition, hits mostly inhibitors. 360,000 compounds, 2.1% hits; note: potency is the fitted concentration of half-maximal effect; nearly all actives have a fitted effect of over 60% in size
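Nrf2 function is reported as luminescence of an ARE-controlled luciferase in A549 cells. Compounds were tested at several concentrations, and a CellTiter-Fluor read on the same wells flagged cytotoxicity.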
PI4K2A inh = blocks human PI4K2A kinase activity. Q9BTU6. purified PI4K2A, ADP-Glo luminescence, 1 h; stronger effect = lower value. activity change, negative = inhibition, % at 76.9 µM. 420,000 compounds, 0.13% hits. AID 1346378; in the data active = activity change below about -50%; inconclusive = mostly about -30% to -49%;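 note: -100% = wells without enzyme as full effect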
Target sequence (Q9BTU6 whole entry, looked up): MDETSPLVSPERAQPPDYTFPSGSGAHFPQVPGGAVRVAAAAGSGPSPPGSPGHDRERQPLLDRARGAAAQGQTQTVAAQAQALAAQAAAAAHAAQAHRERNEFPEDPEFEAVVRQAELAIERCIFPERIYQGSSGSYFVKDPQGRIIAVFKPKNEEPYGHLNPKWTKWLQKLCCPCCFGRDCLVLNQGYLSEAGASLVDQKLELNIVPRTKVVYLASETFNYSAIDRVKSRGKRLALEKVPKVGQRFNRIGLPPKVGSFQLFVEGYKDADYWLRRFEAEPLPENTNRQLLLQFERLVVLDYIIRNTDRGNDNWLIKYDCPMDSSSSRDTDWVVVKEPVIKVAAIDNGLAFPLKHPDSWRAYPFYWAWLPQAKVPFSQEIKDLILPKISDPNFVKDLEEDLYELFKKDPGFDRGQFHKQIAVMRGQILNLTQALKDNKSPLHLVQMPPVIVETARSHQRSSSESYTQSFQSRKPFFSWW
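ADP-Glo luminescence measured ADP generated by PI4K2A enzyme (4 ug/mL before mixing) with 1.2 mM PI substrate (pre-mix) and 300 microM ATP (pre-mix). Tris pH7.5 buffer with MgCl2, Triton X-100; 1 h reaction at ambient temperature.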
A549 viability = A549 cytotoxicity, counter-screen for Nrf2 inhibitors; A549 ARE-Fluc cells, CellTiter-Fluor viability, 18-24 h; Potency, µM (top dose mostly 46 µM), for the others: at the top dose activity change, negative = cytotoxicity, usual class: inhibitors; 390,000 compounds, 0.16% hits; note: potency is the fitted concentration of half-maximal effect
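Cytotoxicity counterscreen: CellTiter-Fluor fluorescence was measured in A549 ARE_Fluc cells after 18-24 h of compound exposure in a concentration series. The subsequent BugLite luminescent read reports ARE-luciferase activity.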
Giardia kill = kills Giardia lamblia; activity change, % at 7.66 µM, hits read low; 340,000 compounds, 0.15% hits; Giardia lamblia trophozoite viability; in the data active = activity change below about -80%; inconclusive = between about -30% and that limit;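 note: parasites exposed to compound for two days anaerobically before the ATP read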
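Killing of trophozoites was scored by loss of ATP luminescence after a 48 hrs anaerobic exposure to compounds at 37 deg C, using 100 cells per well.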
KB-V1 MDR tox = KB-V1 MDR subline cytotoxicity; Potency, µM (top dose mostly 46.1 µM), hits mostly cytotoxic; KB-V1 MDR cells viability, CellTiter-Glo, 72 h; 400,000 compounds, 3.4% hits; AID 1347076; note: potency is the fitted concentration of half-maximal effect; nearly all actives have a fitted effect of over 60% in size
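Following 72 h at 37 degrees C with compound, KB-V1 cell viability was read by CellTiter-Glo luminescence, medium being phenol-red-free DMEM plus 10% FBS; concentration-response parameters came from normalized, curve-fitted qHTS data.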
* marks the source's active call; other numbers are inactive results; i = inactive; ? = inconclusive; . = no result shown; ! = not confirmed by another sample. Unless noted, calls come from the whole dose curve; as a rule, active = well fitted curve in the direction sought with a large enough effect; inconclusive = small, poorly fitted or top-dose-only effect, or another doubt; inactive = no such curve, though single readings can be large; an effect the other way counts as inactive or inconclusive. Unless noted, % is set by controls: 0 for no effect and ±100 for the full control effect.

SMILES	KB-3-1 tox	Nrf2 block	PI4K2A inh	A549 viability	Giardia kill	KB-V1 MDR tox
O=C1CC[C@@]2(O)C3Cc4ccc(O)c5c4C2(CCN3CC2CC2)[C@H]1O5 (stereo not given in full)	.	.	2.0	.	.	.
COc1ccc(C(=O)Nc2cccc(S(=O)(=O)NCc3ccco3)c2)cc1	.	?	2.7	-6.3%	-3.8	.
O=c1oc2ccccc2c(O)c1C(CC(O)c1ccc(-c2ccc(Br)cc2)cc1)c1ccccc1 (stereo not given)	.	.	-4.0	.	.	.
CCNC(=O)[C@H]1O[C@@H](n2cnc3c(N)ncnc32)[C@H](O)[C@@H]1O	i	16.9%	-12.7	-1.7%	2.2	i
Nc1c(C(=O)NCc2ccco2)c2nc3ccccc3nc2n1CCN1CCCCC1	i	?	-4.6	-18.8%	6.4	i
O=C(NCCc1ccccc1)[C@@H]1CC=C[C@@H]2CCN(Cc3ccc(Cl)c(Cl)c3)C(=O)[C@@H]21	?	?	-2.4	-23.8%	-22.4	16.4µM*!
Cn1c(=O)oc2cc(S(=O)(=O)NCC3CCCO3)ccc21 (stereo not given)	i	-2.5%	0.3	?	-4.4	i
COC[C@H]1OC(=O)c2coc3c2[C@@]1(C)C1=C(C3=O)[C@@H]2CCC(=O)[C@@]2(C)C[C@H]1OC(C)=O	20.6µM*	3.66µM*	-17.9	16.4µM*	-1.2	?
C=CCNC(=S)Nc1ccc(OC(=O)Nc2ccc(Cl)c(Cl)c2)cc1	i	6.9%	-3.3	0.1%	-28.1	i
CC12CCC3C(CCC4CC(=O)C(C(O)C(F)(F)F)CC43C)C1CCC2O (stereo not given)	i	-13.5%	13.3	4.4%	-7.0	i
COC(=O)C1=C(c2ccc(-c3ccccc3)c(F)c2)C[C@@H]2CC[C@H]1N2C(=O)N1CCCC1	18.4µM*	20.6µM*	1.7	-1.3%	7.5	?
CCN(CC)c1ccc(N=Cc2c(O)n(CCc3ccc(OC)c(OC)c3)c(=O)[nH]c2=O)cc1	?	?	-8.1	-10.0%	6.9	16.4µM*
CC(C)c1cccc(C(C)C)c1OC(=O)NC(=O)c1c(F)cccc1F	i	-3.8%	5.9	?	28.1	i
CN(C(=O)Oc1cccc2cccnc12)c1ccccc1	i	5.0%	-1.9	0.3%	7.7	?
CC12CC[C@H]3[C@@H](CCC4(O)C[C@H](O)CCC34/C=N/NC(=O)Cc3ccccc3)C1(O)CCC2C1=CC(=O)OC1 (stereo not given in full)	i	?	-2.7	-25.1%	40.0	i
Cc1ccc(NC(=O)C2CCCN(C(=O)c3cnn(-c4ccccc4)c3-n3cccc3)C2)cc1 (stereo not given)	?	13µM*	-1.8	-6.1%	.	?
COc1ccc(NC(=O)CCOc2cc(C)ccc2C)cc1S(=O)(=O)N1CCCCC1	?	?	13.3	-27.6%	-5.1	?
COc1ccc(Cc2nccc3cc(OC)c(OC)cc23)cc1OC	i	14.6µM*	-2.8	2.4%	-1.3	?
C[C@]12CC[C@H]3[C@@H](CC[C@@]45O[C@H]4C(O)=C(C#N)C[C@]35C)[C@H]1CC[C@H]2O	.	.	1.7	.	.	.
CCN1C[C@@]2(COC)C3[C@@H](OC)C4[C@@H]1C3([C@@H]1C[C@]3(O)[C@H](OC(=O)c5ccccc5)[C@@H]1[C@]4(OC(C)=O)[C@@H](O)[C@@H]3OC)[C@H](OC)C[C@H]2O	.	.	-0.2	.	.	.
O=C(c1ccc2c(c1)ncn2C1CCCCC1)N1CCC2(CC1)OCCO2	?	-0.7%	8.6	?	1.3	9.2µM*
Cn1c(=O)c2c(ncn2CC(=O)Nc2nc(-c3ccccc3Cl)cs2)n(C)c1=O	?	?	-6.1	-26.4%	-17.7	20.6µM*
CN(C(=O)Oc1ccc(Cl)c2cccnc12)c1ccccc1	i	-0.8%	-3.8	-8.3%	-5.3	18.4µM*
CCOC(=O)[C@]12Cc3c(cc(OC)c(OC)c3OC)[C@H]1N(C1CCCCC1)C(=O)c1ccccc12	3.26µM*	.	5.0	.	.	?
COc1cc(-c2nc3ccc(Cl)cn3c2Nc2ccc3c(c2)OCCO3)ccc1O	i	?	2.1	-18.0%	.	i
SMILES	KB-3-1 tox	Nrf2 block	PI4K2A inh	A549 viability	Giardia kill	KB-V1 MDR tox
Nc1nonc1-n1nnc(C(=O)N/N=C/c2ccc3c(c2)OCO3)c1CSc1ccccc1	i	?	-5.3	-7.8%	10.4	?
CCC(=O)N1N=C(c2c(O)n(C)c(=O)n(C)c2=O)CC1c1ccccc1 (stereo not given)	20.6µM*	?	-2.7	-11.2%	4.3	?
CC(=O)c1ccc(NC(=O)c2sc3nc4c(cc3c2N)N2CCC4CC2)cc1	?	?	-2.4	-11.4%	.	23.1µM*
COC(=O)C1=C(c2cccc(OCc3ccccc3)c2)C[C@@H]2CC[C@H]1N2C(=O)NCc1ccccc1OC	i	20.6µM*	-1.2	?	15.6	i
O=[N+]([O-])/N=C1\NCCN1Cc1ccc(Cl)nc1	.	.	1.6	.	.	.
Oc1ccccc1-c1ccccc1	.	.	-5.3	.	.	.
COC(=O)Nc1nc2ccccc2[nH]1	10.3µM*	8.4%	1.6	-6.8%	1.3	3.66µM*
COc1ccc(-[n+]2c(-c3ccccc3)cc(-c3ccc(C)cc3)cc2-c2ccccc2)cc1	2.59µM*	20.6µM*	-3.8	?	-12.1	i
CCOC(=O)c1ccccc1N	i	1.4%	1.0	-2.0%	?	?
Cc1ccc(C)c(CN2C(=O)c3ccccc3S(=O)(=O)c3ccc(C(=O)N4CCCCCC4)cc32)c1	.	20.6µM*	-2.3	-28.3%	.	.
C=C(C=O)C[C@@H]1C[C@H](O)C2OC3C[C@]4(C)OC5/C=C\CC6OC7C(CC=CCC6OC5CCCC4OC3CC2O1)OC1CC2OC3CC(=O)OC3C[C@@H](C)C[C@@]2(C)OC1C[C@@H]7C (stereo not given in full)	4.61µM*	2.5%	3.0	8.1%	-4.6	8.2µM*
CC(C)c1cccc(C(C)C)c1OCCn1ccnc1	i	13.6%	-1.6	4.5%	1.8	23.1µM*
CCN(CC)C(=O)c1ccc(NC(=O)c2cccc(C(F)(F)F)c2)cc1	i	-19.4%	0.5	0.0%	-20.0	i
Cc1ccc(S(=O)(=O)N2CCCCC2)cc1NC(=O)CSc1ncnc2ccccc12	i	?	-1.6	-20.7%	-0.2	16.4µM*
O=C1NC(=O)C(CCc2ccncc2)(Cc2cccc(Cl)c2Cl)C(=O)N1c1ccc(Br)cc1 (stereo not given)	5.17µM*	-7.2%	-0.6	?	-10.6	8.2µM*
CCCCOc1ccc(Cn2c(=O)oc3ccccc32)cc1	i	?	5.7	13.7%	-20.0	i

Assay outcomes (PubChem)
